Screening data (PubChem BioAssay)
A selection: hits, their analogues and other compounds. The true share with any hit is near 5.9%.
HEK293 tox – cytotoxicity in counter-screen for GLP-1R inverse agonists | HEK293 cAMP-luciferase reporter cells, luminescence, 24 h | Potency, µM (top dose mostly 38.3 µM), without a hit: at the highest dose activity change, negative = inhibition, most hits filed as inhibitors | hit rate 0.13% among 410,000;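 also: loss of luciferase light is scored as toxicity; % is scaled to controls: 0 for no effect and ±100 for the full control effect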
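Here, cytotoxicity is scored as loss of luminescence. The MLSMR collection was tested on cells seeded in medium containing 10% Nu serum, with a 24 hr compound exposure preceded by 12 hours of culture.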
RORg inh – blocks mouse ROR gamma transcriptional activity | Potency, µM (top dose mostly 53.6 µM), without a hit: at the highest dose activity change, negative = inhibition, hits mostly inhibitors | P51450 | AID 2551 | hit rate 5.4% among 310,000 | Drosophila S2 Gal4-RORgamma UAS-luciferase reporter, 20 h; also: % is scaled to controls: 0 for no effect and ±100 for the full control effect; nearly all actives have a fitted effect of over 60% in size
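A Gal4/UAS one-hybrid system in insect cells: metallothionein-promoter Gal4–ROR gamma fusion plus Photinus luciferase reporter. Copper sulfate 700 uM final, 20 hr ambient incubation, luminescent detection after 10 min with reagent.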
GLP-1R inv ag – GLP-1 receptor (human) inverse agonism. P43220. HEK293 GLP-1R CRE-luciferase, luminescence, 24 h; GLP-1R form is constitutively active. Potency, µM (doses to about 38.3 µM), without a hit: at the top dose activity change, negative = inhibition, most hits filed as inhibitors. hit rate 1.6% among 410,000; also: % is scaled to controls: 0 for no effect and ±100 for the full control effect; nearly all actives have a fitted effect of over 55% in size
Target sequence (P43220 whole entry, looked up): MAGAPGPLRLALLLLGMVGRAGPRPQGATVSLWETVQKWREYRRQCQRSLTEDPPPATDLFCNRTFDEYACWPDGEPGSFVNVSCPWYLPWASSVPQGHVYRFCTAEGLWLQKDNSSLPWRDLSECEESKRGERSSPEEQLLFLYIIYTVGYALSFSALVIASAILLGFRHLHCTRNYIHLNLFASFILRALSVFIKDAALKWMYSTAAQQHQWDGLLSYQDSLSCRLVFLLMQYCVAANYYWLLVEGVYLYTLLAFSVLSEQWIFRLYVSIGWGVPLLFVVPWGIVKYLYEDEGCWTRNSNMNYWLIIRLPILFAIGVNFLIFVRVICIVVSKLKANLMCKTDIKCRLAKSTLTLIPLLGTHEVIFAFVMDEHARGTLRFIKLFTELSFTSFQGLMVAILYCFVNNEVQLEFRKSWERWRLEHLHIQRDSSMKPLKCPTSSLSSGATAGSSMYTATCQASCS
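Cells are plated, allowed 12 hours at 37 deg C, then treated with compounds for 24 hr before luciferase detection reagent is added and luminescence is read after 12 min at room temperature. The HEK293 line carries constitutively active GLP-1R with a cAMP-responsive reporter.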
GLP1R ag – activates the human GLP-1 receptor | P43220 | HEK293 GLP-1R CRE-luciferase, luminescence, 4-6 h; cells express a hypersensitive GLP-1R form | Potency, µM (top dose mostly 45.6 µM), inactives show top-dose activation, most hits filed as activators | hit rate 0.007% among 380,000 | AID 624172; also: % of control where 0% means no effect
Gal4-VP16 FLuc – counter-screen for ROR gamma inhibitors: Gal4-VP16 reporter | Potency, µM (highest dose often 53.6 µM), inactives show at the top dose activity, negative = inhibition, hits mostly inhibitors | AID 2546 | hit rate 3.5% among 310,000 | Drosophila S2 Gal4-VP16 UAS-luciferase, luminescence, 20 h;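 also: Gal4-VP16 expression switched on by copper sulfate through the metallothionein promoter; % is scaled to controls: 0 for no effect and ±100 for the full control effect; nearly all actives have a fitted effect of over 50% in size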
Active calls of the source: *; i = inactive; u = inconclusive; x = no result shown; ! = not confirmed by another sample; [ ] = dose if it differs, or a comment. Calls follow the shape of the dose curve; as a rule, active = well fitted curve in the direction sought with a large enough effect; inconclusive = small, poorly fitted or top-dose-only effect, or another doubt; inactive = no such curve, though single readings can be large; an effect the other way counts as inactive or inconclusive. Potency is read from the fitted curve at half-maximal effect.

SMILES	HEK293 tox	RORg inh	GLP-1R inv ag	GLP1R ag	Gal4-VP16 FLuc
O=C(Nc1ccccn1)NC12CC3CC(CC(C3)C1)C2	-16.5%	4.2%	1.41µM*	2.1%	-3.1%
O=c1[nH]c(=S)[nH]c(O)c1N=Nc1ccc2c(c1)OCO2	10µM*	13.0%	5.7%	-3.2%	u
COP(=S)(OC)Oc1cc(Cl)c(Cl)cc1Cl	x	x	x	-1.4%	x
C[C@](O)(CS(=O)(=O)c1ccc(F)cc1)C(=O)Nc1ccc(C#N)c(C(F)(F)F)c1	x	u	x	7.8%	-7.6%
CC(=O)[C@H]1CC[C@H]2C3CC[C@H]4C[C@](C)(O)CC[C@]4(C)C3CC[C@]12C (stereo partly specified)	x	2.3%	x	x	0.0%
CN(C)C(=O)Oc1cccc2c(OC(=O)N(C)C)cccc12	-1.5%	-1.7%	-2.0%	-6.7%	1.3%
CN(C(=O)CNC(=O)OCc1ccccc1)c1ccc(Br)cc1C(=O)c1ccccc1Cl	u	u	2.82µM*	-3.8%	-11.6%
C[C@H]1CNCCc2ccc(Cl)cc21	x	x	x	0.4%	x
Cc1ccc(O)c(CN2CCC3CCC(C3)C2)c1 (stereo unspecified)	-1.9%	x	-15.5%	0.9%	x
O=C(O)[C@@H]1CSC(c2cccnc2)N1 (stereo partly specified)	x	-13.6%	x	x	-0.2%
c1ccc2cc3c(cc2c1)-c1cccc2cccc-3c12	x	-16.7%	x	x	2.7%
COC(=O)C1(O)CC2OC1(C)n1c3ccccc3c3c4c(c5c6ccccc6n2c5c31)C(=O)NC4 (stereo unspecified)	x	-20.0%[10 µM]	x	x	u
Cc1ccc(OP(=O)(Oc2ccc(C)cc2)Oc2ccc(C)cc2)cc1	x	40.2%	x	x	-17.8%
COC1=CC23CCCN2CCc2cc4c(cc2C3C1O)OCO4 (stereo unspecified)	x	-11.6%	x	x	-2.8%
COc1cccc(-c2nnc3n(Cc4ccccc4Cl)c(=O)c4ccccc4n23)c1O	-18.7%	x	u	x	x
Clc1ccc(C(Cl)(Cl)Cl)c(Cl)c1	-0.1%	-2.1%	4.6%	3.5%	-1.2%
CC(CCc1ccccc1)NC(=O)COC(=O)c1ccc(S(C)(=O)=O)c([N+](=O)[O-])c1 (stereo unspecified)	u	10µM*	u	-1.9%	u
Cc1ccc(N=c2oc3cc(O)ccc3cc2C(N)=O)cc1	i	0.891µM*	u	-24.5%	0.891µM*
CNC(=O)Oc1cccc(-c2cn3cc(OC(=O)NC)ccc3n2)c1	-16.6%	u	13.1%	0.7%	u
COC(=O)NC(NC(=S)Nc1ccc([N+](=O)[O-])cc1)C(Cl)(Cl)Cl (stereo unspecified)	u	6.3%	11.2µM*	-35.8%	4.1%
Cc1cc(C)c(C(=O)/C=C/c2ccc(C(C)C)cc2)c(=O)[nH]1	u	u	1.41µM*	-3.3%	31.6µM*
CN(C)CCN(C)CCc1ccc(Cl)c(Cl)c1	x	-17.3%	x	x	-12.6%
CC[C@H]1CN2CCc3cc(OC)c(OC)cc3[C@H]2C[C@@H]1C[C@@H]1NCCc2cc(OC)c(OC)cc21	x	0.794µM*	x	-5.9%	2.51µM*
Cc1ccc(-c2nnc(Sc3nc4ccccc4o3)c3ccccc23)cc1	u	8.91µM*	-19.8%	-0.3%	u
CCCCCSc1cc(OC)c(CCN(C)C)cc1OC	-25.0%	7.0%	u	-4.7%	-5.2%
SMILES	HEK293 tox	RORg inh	GLP-1R inv ag	GLP1R ag	Gal4-VP16 FLuc
COC(=O)C1=C(c2cc3ccccc3s2)C[C@@H]2CC[C@H]1N2C(=O)N1CCC(C)CC1	-20.1%	x	10µM*	25.2%	x
Clc1cccc(C(Cl)(Cl)Cl)n1	x	27.8%	x	x	-13.9%
Cn1c(=O)[nH]c(=O)c2c1nc([N+](=O)[O-])n2Cc1ccccc1	10µM*	3.98µM*	u	-4.7%	5.62µM*
COC(=O)C1=C(c2cc3ccccc3s2)C[C@@H]2CC[C@H]1N2C(=O)NCC1CC1	4.8%	x	u	11.3%	x
C=CCn1c(O)c(C2=c3ccccc3=NC2=O)c2ccccc21	u	4.47µM*	u	-7.8%	3.98µM*
CCN(CC)C(=O)N[C@H]1C=C2c3cccc4[nH]cc(c34)C[C@@H]2N(C)C1	x	-6.4%[16.9 µM]	x	x	-5.8%[17 µM]
C[C@H]1C[C@@H](C)C(=O)[C@@H]([C@H](O)CC2CC(=O)NC(=O)C2)C1	u	0.251µM*!	u	-8.5%	2.82µM*!
